# Compounds with a hit are over-represented: about 2.7% of the library has one in this group of screens.
# TMEM16A act – activators or potentiators of mouse TMEM16A chloride channel; Q8BHY3; HEK293 TMEM16A/YFP-H148Q/I152L, iodide quench fluorescence; active compounds read low; B-score at 10 µM; actives 0.3% (n = 340,000); AID 623877;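 active = fluorescence-ratio B-score plate-corrected deviation score at least 3 library SD below zero, with starting fluorescence score within 5 deviations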;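 note: channel opened by trigger with iodide after compound preincubation; score built on the fluorescence ratio of max minus min over baseline; more negative score means more quench and so TMEM16A activation or potentiation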
# PP5 primary – blocks human protein phosphatase 5 activity; P53041; purified PP5c, OMFP substrate fluorescence; AID 1987; actives 0.18% (n = 320,000); inhibition, % at 6.7 µM;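 active = inhibition above the campaign's mean inhibition across all tested compounds plus 3 SD, cut at about 9.5% in these data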
# PP1 inh – blocks human PP1-alpha phosphatase, a PP5 counter-screen; inhibition, % at 6.7 µM; P62136; AID 2235; purified PP1alpha, OMFP fluorescence; actives 0.9% (n = 320,000);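 active = inhibition above the mean inhibition of all tested compounds plus 3 SD, computed separately for each screening campaign, cut at about 15% in these data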
# Target sequence (P62136 whole entry, looked up): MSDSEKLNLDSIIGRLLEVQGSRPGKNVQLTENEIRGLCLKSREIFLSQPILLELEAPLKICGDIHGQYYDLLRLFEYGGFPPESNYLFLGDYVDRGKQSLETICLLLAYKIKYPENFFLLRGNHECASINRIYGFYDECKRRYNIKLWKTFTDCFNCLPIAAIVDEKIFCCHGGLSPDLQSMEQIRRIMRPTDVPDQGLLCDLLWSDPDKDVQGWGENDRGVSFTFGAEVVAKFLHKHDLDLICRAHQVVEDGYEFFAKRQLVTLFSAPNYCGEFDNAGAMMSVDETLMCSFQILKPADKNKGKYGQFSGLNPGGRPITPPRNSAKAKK
# FID counter – counter-screen for HCV NS3 helicase inhibitors: DNA intercalator displacement | DNA fluorescent intercalator displacement, fluorescence | inhibition, % at 7.9 µM | actives 0.17% (n = 290,000); in the data active = inhibition above about 37%;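 note: higher means more ethidium bromide displaced from hairpin DNA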
# ANO1 block – blocks the mouse calcium-activated chloride channel TMEM16A; actives 1.2% (n = 310,000); normalized B-score (activity score, 25-100; higher = stronger inhibition) at 10 µM; HEK293 TMEM16A/YFP iodide influx fluorescence, ionomycin; Q8BHY3; AID 588511;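 active = ratio plate-corrected score three or more library SD toward inhibition, starting fluorescence score within five deviations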;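 note: score derived from kinetic fluorescence span divided by baseline fluorescence per well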
# PREPL inhibitor – human PREPL enzyme inhibition; inhibition, % at 5.96 µM; Q4J6C6; recombinant PREPL, fluorescence polarization activity-based probe; actives 0.68% (n = 320,000); in the data active = inhibition above about 43%
# Hits are given with their value; – = inactive; · = no result shown.
SMILES,TMEM16A act,PP5 primary,PP1 inh,FID counter,ANO1 block,PREPL inhibitor
COc1cc(/C=C2\SC(=Nc3ccc(O)cc3)NC2=O)cc(OC)c1O,-4.67,–,–,–,–,–
CSCCC1NC(=O)C(C(C)=NNC(N)=O)=C1O (stereo unspecified),–,·,·,·,·,·
CC1=C(C(=O)O)CC(S(=O)(=O)O)C1(C)C (stereo unspecified),–,·,·,·,·,·
Fc1ccc(-[n+]2nc(Nc3ccccc3)sc2-c2cccc(Cl)c2Cl)cc1,–,–,17,–,–,–
C#CCOCCOCCOCCNc1nc(N2CCOCC2)nc(N2CCN(C(=O)CCCCCCCCCCNC(=O)[C@H]([C@@H](C)CC)n3cc(CCCCN=C(N)N)nn3)CC2)n1,–,–,15,·,–,–
COc1cccc(CN(C)C(=O)c2cc(-c3ccc(OC)c(OC)c3)nc3ccccc23)c1,–,·,·,–,–,·
C/C(=N\NC(=O)c1cccc(S(=O)(=O)N2CCCC2)c1)c1ccc(F)cc1,–,–,–,·,–,–
COc1ccc(CCNC(=O)CSc2nnc(C(C)N(C)C)n2Cc2ccccc2)cc1OC (stereo unspecified),–,–,–,–,–,–
Cc1ccc(-c2noc(C3CCCN(C(=O)c4ccccc4Br)C3)n2)cc1 (stereo unspecified),–,–,–,–,100,–
COc1ccc(OC)c2cc3ccccc3cc12,-8.33,·,·,·,·,·
Cc1ccccc1NC(=O)Cc1nc(COC(=O)c2cc(Cl)ccc2O)cs1,–,–,–,–,–,–
O=C(CSc1nnc(-c2ccccc2)c2ccccc12)NCC1CCCO1 (stereo unspecified),-6.8,–,–,–,–,–
CSc1cccc(CN2CCC(Oc3ccc(C(=O)N4CCCCC4)cc3)CC2)c1,–,–,–,–,–,–
O=c1[nH]c(Cc2cccs2)nc2scc(-c3ccc(Cl)cc3)c12,–,–,–,–,–,55.1
CCc1ccc2c(c1)C(=O)C(=O)N2CC(=O)Nc1ccc(NC(=O)c2ccccn2)cc1,–,–,16,–,–,–
COc1cc(C2C(C(=O)/C=C/c3ccccc3)=C(O)C(=O)N2c2ccccn2)ccc1O (stereo unspecified),–,–,–,–,–,–
COC(=O)c1c(C)oc(C)c1S(=O)(=O)NCc1ccco1,–,–,–,–,–,–
S=C(c1cn(CCOc2cccc3ccccc23)c2ccccc12)N1CCCC1,–,–,23.7,–,–,–
CC(=O)NC1C(=O)N=C(SCC(=O)Nc2cccc(Cl)c2)NC1=O (stereo unspecified),–,–,–,–,–,–
O=C(c1ccc2ccccc2c1)C1CCCN(C(=O)c2cnccn2)C1 (stereo unspecified),-4.6,–,–,–,–,–
CCOC(=O)C1C(c2cccc(F)c2)NC(=S)NC1(O)C(F)(F)F (stereo unspecified),–,–,–,–,–,–
COc1ccc(C(=O)Nc2ccc(C)cn2)c(OC)c1,–,–,–,–,100,–
C=CCn1c(SCC(C)=O)nc2scc(-c3ccco3)c2c1=O,–,–,15,–,–,–
CCCN1/C(=C(\C#N)C2=NS(=O)(=O)c3ccccc32)N(C)c2ccccc21,–,·,·,·,·,·
COc1ccc2[nH]c(=O)c(CN(C3CCCCC3)C(c3nnnn3Cc3ccco3)C(C)C)cc2c1 (stereo unspecified),–,–,20,–,100,–
SMILES,TMEM16A act,PP5 primary,PP1 inh,FID counter,ANO1 block,PREPL inhibitor
Cc1cc(Cl)ccc1OCC(=O)Nc1cccnc1,–,–,–,–,–,–
CCN(CC)C(=O)c1ccccc1NS(C)(=O)=O,–,–,–,–,–,–
C#CCOCCOCCOCCNc1nc(N2CCN(C(=O)CCCCCCCCCCNC(=O)[C@H](CO)n3cc(CCCCCN)nn3)CC2)nc(N2CCN(C(=O)CCCCCCCCCCNC(=O)[C@H](CCCN=C(N)N)n3cc(C[C@@H](C)CC)nn3)CC2)n1,·,–,57.4,·,100,64.3
Cc1cc(Br)cc(Cl)c1OC(=O)c1ccncc1,–,–,–,–,–,–
COc1ccc2c(c1)c(CC(=O)Nc1ccc(C(C)=O)cc1)c(C)n2C(=O)c1ccc(Cl)cc1,–,–,–,–,–,–
CCC1CCCCN1C(=O)c1cccc(S(=O)(=O)Nc2cc(C(F)(F)F)ccc2Cl)c1 (stereo unspecified),–,–,–,–,25,–
CC(=O)[C@@]1(O)CC[C@H]2[C@@H]3CCC4=CC(=O)CC[C@]4(C)[C@H]3[C@@H](O)C[C@@]21C,–,–,–,–,100,–
CCN(CC)S(=O)(=O)c1cccc(NC(=O)CN(C)Cc2cccc(OC)c2)c1,–,–,–,–,–,–
O=P(CCCCCCCCCP(=O)(c1ccccc1)c1ccccc1)(c1ccccc1)c1ccccc1,–,–,–,–,100,–
c1ccc(-c2ncc(-c3ccn[nH]3)s2)cc1,–,–,16,–,–,–
O=C1NC(=Nc2ccccc2Cl)S/C1=C\c1cccc([N+](=O)[O-])c1,–,–,–,–,25,–
COc1cc(/C=C2\CCC(C)C3=C(c4cc(OC)c(OC)c(OC)c4)C(C#N)=C(N)OC32)cc(OC)c1OC (stereo unspecified),–,·,·,·,·,·
COc1cccc(NC(=O)Nc2nnc(Cc3ccc(F)cc3)s2)c1,–,–,–,–,–,–
CCOc1ccccc1/C=N\Nc1cnn(Cc2ccccc2)c(=O)c1Cl,–,–,16,–,–,–
COC(=O)[C@]1(C)N[C@H](CN(C)S(=O)(=O)c2ccc(OC(F)(F)F)cc2)[C@@H]2C(=O)N(Cc3ccccc3)C(=O)[C@@H]21,·,·,·,·,·,–
CCC(C)c1ccc(C2C3=C(Nc4nc(N)[nH]c(=O)c42)c2ccccc2C3=O)cc1 (stereo unspecified),–,–,–,96,–,–
COc1cccc(-c2ccc3nnc(SCC(=O)N4CCCC4)n3n2)c1,-4.7,–,–,·,–,–
COC(=O)c1sccc1NC(=O)c1c(Cl)cnn1C,–,–,–,–,–,–
C=CCn1c(SCC(=O)Nc2nccs2)nnc1-c1cc2cccc(OC)c2o1,–,–,16.7,–,–,–
Cc1ccc(S(=O)(=O)N2CCN(CCOc3c(Cl)cccc3Cl)CC2)cc1C,–,–,–,·,·,–
O=C(Nc1ccc(S(=O)(=O)N2CCCC2)cc1)c1ccc(CN2CCc3ccccc3C2)cc1,–,–,–,–,–,–
CCOC(=O)c1c(NC(=O)c2ccc(C)cc2)sc2c1CC(C)(C)OC2,–,–,–,–,25,–
C[C@H](NC(=O)OC(C)(C)C)c1nnc(SCC(=O)Nc2cccc(Cl)c2)o1,–,–,–,–,–,–
COC(=O)C1CCCCN1C(=O)c1cc(COc2cccc3cnccc23)on1 (stereo unspecified),–,–,–,–,25,–
Cc1cc(C)cc(C(=O)NCC(=O)OCC(=O)Nc2ccc(C)cc2Br)c1,-4.6,–,–,–,–,–
SMILES,TMEM16A act,PP5 primary,PP1 inh,FID counter,ANO1 block,PREPL inhibitor
Cc1c(Cl)c(C(F)(F)F)nn1CC(=O)NCc1ccco1,–,–,–,–,–,–
Cc1ccc(NC2CCCCC2NS(=O)(=O)c2ccc(Cl)cc2)cc1 (stereo unspecified),–,–,–,–,–,–
CC(CC1C(C#N)=C(N)SC(N)=C1C#N)c1ccccc1 (stereo unspecified),–,–,–,–,100,–
O=C(CSc1nnc(Cn2nnc3ccccc32)o1)N(Cc1ccc(F)cc1)c1ccccc1,–,–,–,–,25,–
CCCCn1c2nc3ccccc3nc2c2c(=O)n(C(C)CC)cnc21 (stereo unspecified),–,–,–,–,–,–
O=Cc1nccc2ccccc12,-6.51,·,·,·,·,·
